This is an account of results in PubChem BioAssay AID651965 (National Center for Advancing Translational Sciences (NCATS), 2013).

In all, about 340,000 compounds went through this assay and about 6,400 (1.9%) were called active. About 4% were inconclusive and are not listed. What follows is part of a selection rich in actives, with near analogues and random picks from the rest. Unmarked numbers belong to inactive results. Calls follow the shape of the dose curve; as a rule, active = well fitted falling curve with a large enough effect; inconclusive = small, poorly fitted or top-dose-only effect; inactive = no such curve, though single readings can be large or run the other way.
Potency is read from the fitted curve at half-maximal effect.

ATP-dependent Clp protease proteolytic subunit (Bacillus subtilis (strain 168)), sequence (P80244 whole entry, looked up): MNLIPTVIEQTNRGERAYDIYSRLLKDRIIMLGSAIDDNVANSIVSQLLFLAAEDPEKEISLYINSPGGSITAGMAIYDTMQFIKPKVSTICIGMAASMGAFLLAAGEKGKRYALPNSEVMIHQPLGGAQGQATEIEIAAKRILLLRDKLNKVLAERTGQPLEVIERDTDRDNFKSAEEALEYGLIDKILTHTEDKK

This assay has as its target ATP-dependent Clp protease proteolytic subunit (Bacillus subtilis (strain 168)) (UniProt P80244). Put plainly: qHTS Assay for Activators of ClpP. Also: the source files actives as falling curves though it sought activators and does not explain the sign; nearly all actives have a fitted effect of over 65% in size. To be noted: purified B. subtilis ClpP, FRET peptide cleavage, 20 min; series mostly up to 57.5 µM; activity change, negative = active: at the top concentration. In a few lines:
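Purified B. subtilis ClpP, 10 microg/mL final in Tris/HCl pH8 with KCl, BSA, glycerol and Tween-20, cleaved an Abz/nitrotyrosine-quenched decapeptide. Fluorescence (ex 320, em 430) was read at 0 and 20 min at room temperature. Delta was normalized to 5.8 microM ADEP and DMSO/no-enzyme controls.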
For orientation: qHTS replaces the single test concentration by a dilution series.
For the molecule `CCCCNC(=O)C[C@@H]1C[C@@]2(C(=O)OCC)CCC=C2N(Cc2cccc3ccccc23)C1=O`, the “activity change, negative = active” value is 0.695%.

As for `C[C@H]1CN([C@@H](C)CO)C(=O)CCCn2nncc2CO[C@@H]1CN(C)Cc1ccc(Oc2ccccc2)cc1`, the “activity change, negative = active” value is -1.47%.

Take `O=C(Nc1ccccc1)c1ccccc1OCc1ccccc1`: the “activity change, negative = active” value was -4.41%.

For the molecule `Cn1c(Nc2ccc(F)cc2)nc2cc(-c3ccsc3)sc2c1=O`, the “activity change, negative = active” value is -19.8%.

`Cc1ccc(OCC(=O)Nc2ccc(-c3nnc(-c4ccco4)o3)cc2)cc1`: the Potency is 28.2 µM (active).

`Cn1c(NC(=O)c2ccccc2)nc2ccccc21`: the “activity change, negative = active” value was 0.103%.

Regarding `O=C1COc2ccc(-c3csc(-c4ccc(Cl)cc4)n3)cc2N1`, the “activity change, negative = active” value is 3.36%.

On to `COc1ccc(NC(=O)CN(C)C(=O)c2cc(-c3ccc(C)o3)nc3ccccc23)cc1`, for which the Potency was 25.1 µM (active).

`CC1=C(C(=O)N2CCOCC2)CC(CC(=O)NCc2cccs2)C(=O)N1CCCN1CCCC1=O` (stereo not given): the “activity change, negative = active” value is -0.996%.

For `O=C(COc1ccc2c3c(c(=O)oc2c1)CCCC3)NCC(O)c1ccccc1` (stereo not given), the “activity change, negative = active” value is 3.98%.

As to `CC(C)(C)Cc1c(C2CCCCC2)nc2ccc(Br)cn12`, the “activity change, negative = active” value was -1.44%.

In the case of `CCCCCCN1CCN(C2CN(Cc3cn(Cc4ccc(F)cc4)nn3)S(=O)(=O)C2)CC1` (stereo not given), the “activity change, negative = active” value was -3.87%.

For `Cc1ccc(S(=O)(=O)N2CCC(=O)N([C@H](COCc3ccccc3)C(C)C)CC2)cc1`, the “activity change, negative = active” value is 1.87%.

`O=C(NCc1ccccn1)c1cc2ccccc2oc1=O`: the Potency is 31.6 µM (active).

On to `CCCC(=O)Nc1cc2nn(-c3ccccc3)nc2cc1C`, for which the “activity change, negative = active” value was 2.89%.

For the molecule `CCC(C)Nc1oc(-c2ccc(COc3ccc(Cl)cc3)o2)nc1C#N` (stereo not given), the Potency was 28.2 µM (active).

Take `CC1(Oc2cccc(F)c2)CCN(Cc2ccccc2OC(F)F)C1` (stereo not given): the “activity change, negative = active” value was 0.0673%.

As to `CCOC(=O)[C@]12CCCC=C1N(CCC1=CCCCC1)C(=O)[C@H](CC(=O)N1CCCCC1)C2`, the “activity change, negative = active” value was 0.0448%.

For `COc1cccc(NC(=O)C2(C)CCN2Cc2ccccc2Cl)c1` (stereo not given), the “activity change, negative = active” value is -0.477%.

Regarding `O=C(O)c1ccc(/C=N/NC(=O)c2ccc(Br)cc2)cc1`, the “activity change, negative = active” value is -2.02%.

In the case of `Cc1cc(C)n2nc(C(=O)OCC(=O)N(CCC#N)c3ccc(F)cc3)nc2n1`, the “activity change, negative = active” value is -2.14%.

As for `CCN(CC)c1nn2c(=O)c(C(=O)NCCc3ccccc3)cnc2s1`, the Potency is 28.2 µM (active).

For the molecule `COc1ccc(C2Nc3ccccc3C(=O)N2c2ccc(F)cc2)cc1Cn1nnc2ccccc21` (stereo not given), the “activity change, negative = active” value is 1.26%.

`CC(=O)Nc1cc(C(=O)NCc2ccc(F)cc2Cl)ccc1Sc1ccc(Cl)cc1`: the “activity change, negative = active” value was -9.43%.

On to `CC1(C)C=Cc2c(ccc(C(=O)/C=C/c3ccccc3)c2O)O1`, for which the “activity change, negative = active” value was -7.63%.
